# The list is not random: actives were taken first. Their share in the collection is about 7%.
# AHR activator: activates the human aryl hydrocarbon receptor; 320,000 compounds, 2.5% hits; P35869; activation, % at 5 µM; AID 2796; AHR-responsive luciferase reporter cells, luminescence; in the data active means activation above about 47%;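 further: 0% = vehicle wells and 100% = reference agonist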
# ADAM17 inh: ADAM17 inhibition, QFRET primary screen. P78536. recombinant ADAM17, EDANS/DABCYL FRET peptide cleavage. inhibition, % at 6.95 µM. 370,000 compounds, 0.83% hits. AID 720648;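 active means inhibition above the mean of compounds lying between control limits plus 3 SD, set per campaign, cut at about 8.5% in these data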;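 further: 0% = DMSO-only wells as the low control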
# NR3A LBD binder: modulates the human NR3A ligand-binding domain; NR3A LBD differential scanning fluorimetry, Tm shift; 0% = protein alone, 100% = glycine-bound protein; Tm shift relative to glycine control, % at 25 µM; 340,000 compounds, 2.5% hits;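 active means melting temperature shift of at least 10% of the positive control shift, at one fixed dose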
# KLK7 zymogen act: activates the human kallikrein-7 zymogen; 370,000 compounds, 0.9% hits; P49862; activation, % at 7 µM; AID 652039; purified proKLK7, EDANS-DABCYL substrate fluorescence; 100% is mature enzyme control, 0% vehicle;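 active means activation above the mean of all tested compounds plus 3 SD, computed per campaign excluding outliers beyond control limits, cut at about 13% in these data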
# rCAG RNA binder: molecules binding r(CAG) RNA repeats; r(CAG) RNA repeat, TO-PRO-1 dye displacement fluorescence; inhibition, % at 3 µM; 370,000 compounds, 1.3% hits;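 active means inhibition above the plate cutoff, the mean of all test compounds on that plate plus 3 SD, cut at about 35% in these data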;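 further: 0% = DMSO alone and 100% = 100 µM mitoxantrone as full dye displacement; higher means more dye released from RNA so lower well fluorescence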
# ADAM10 inh: inhibitors of human ADAM10 | O14672 | recombinant ADAM10, EDANS/DABCYL FRET peptide cleavage, 3 h | inhibition, % at 7 µM | 370,000 compounds, 0.62% hits;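 active means inhibition above a per-campaign cutoff equal to the mean of compounds falling between control-based bounds plus 3 SD, cut at about 20% in these data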;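 further: 0% = DMSO wells while the 100% control is not disclosed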
# Target sequence (O14672 214-748 limits assumed): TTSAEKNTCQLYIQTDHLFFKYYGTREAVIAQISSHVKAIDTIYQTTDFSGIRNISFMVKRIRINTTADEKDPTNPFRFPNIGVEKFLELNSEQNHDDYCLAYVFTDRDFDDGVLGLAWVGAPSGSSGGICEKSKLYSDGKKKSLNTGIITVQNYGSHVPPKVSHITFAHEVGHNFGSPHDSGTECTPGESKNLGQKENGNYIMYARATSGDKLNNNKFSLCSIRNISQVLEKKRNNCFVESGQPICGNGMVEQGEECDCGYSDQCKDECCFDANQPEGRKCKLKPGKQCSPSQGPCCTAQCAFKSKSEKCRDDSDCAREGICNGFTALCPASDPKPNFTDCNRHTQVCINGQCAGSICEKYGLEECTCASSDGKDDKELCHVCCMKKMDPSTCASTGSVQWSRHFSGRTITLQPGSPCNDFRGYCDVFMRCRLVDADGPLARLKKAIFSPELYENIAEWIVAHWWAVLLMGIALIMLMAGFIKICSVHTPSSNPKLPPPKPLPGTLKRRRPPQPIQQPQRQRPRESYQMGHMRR
# * marks the source's active call; other numbers are inactive results; x = no result shown.
SMILES,AHR activator,ADAM17 inh,NR3A LBD binder,KLK7 zymogen act,rCAG RNA binder,ADAM10 inh
CCCOc1ccc(-c2nc(C#N)c(N3CCC(C(N)=O)CC3)o2)cc1,5,-130,2,1,-2,-427
Cc1sc2ncnc(N3CCC(C(=O)Nc4ccc(OC(F)F)c(Cl)c4)CC3)c2c1C,1,7,10*,-1,7,7
COc1ccccc1CCn1cnc(-c2cccc(F)c2)c1C(C)C,x,0,x,0,0,2
CCCCCc1ccc(C(=O)CCC(=O)OCC(=O)N(CC)c2c(N)n(Cc3ccccc3)c(=O)[nH]c2=O)cc1,x,-1,4,0,0,9
COc1ccccc1C(=O)Nc1cccc(-c2cn3ccsc3n2)c1,x,6,x,0,12,7
COC(=O)CC[C@@H](/C=C/C(=O)OC(C)(C)C)Sc1ccc(C(C)(C)C)cc1,x,0,x,0,3,2
O=C(CNC(=O)c1cccc(Cl)c1)N/N=C/c1cccnc1,-1,-5,0,0,0,-2
O=C(NN=Cc1cccc(OCc2ccccc2)c1)c1cc(-c2ccc(Cl)cc2)n[nH]1,x,-9,x,2,11,-30
Cc1ccc(Cn2cc(COC(=O)Nc3ccc(F)cc3)nn2)cc1,x,2,x,0,-1,4
COC(=O)c1cc(NC(=S)Nc2cc(Cl)cc(Cl)c2)cc(C(=O)OC)c1,4,-81,16*,-1,7,-260
CC[C@@]1(c2ccccc2)C(=O)N(C(=O)OC)N1C(=O)OC,1,-2,2,1,-2,2
COC(=O)c1ccc(NC(=O)CSC2=NC(=O)C(c3ccccc3)C(=O)N2)cc1 (stereo not given),-1,-5,12*,0,-1,-9
CC(C)(C)c1cc(NCc2ccccn2)n2ncc(-c3ccc(Cl)cc3)c2n1,1,-4,13*,0,2,-10
Cc1ccc(-c2cc(C(=O)N/N=C/c3ccc(Cl)cc3)n[nH]2)o1,14,4,31*,0,7,13
CCCCCCc1cc2cc(S(=O)(=O)c3ccc(Cl)cc3)c(=O)oc2cc1O,-2,-56,106*,-3,17,-212
COc1cc2c(cc1OC)CN(CC(=O)Nc1cccc(C)c1)CC2,5,-9,-1,2,-3,-22
CCc1ccc(NC(=O)c2cccnc2)cc1,54*,-1,-3,0,0,-2
Cc1c(Cl)cccc1N=c1c([N+](=O)[O-])nn(-c2ccccc2)n1O,55*,-3,-4,0,1,-2
O=C(CSc1n[nH]c(-c2ccncc2)n1)Nc1ccccc1,0,-2,27*,0,1,-9
COc1ccc(Cl)cc1C(=O)NC(=S)Nc1cc(-c2nc3ccccc3[nH]2)ccc1C,46,-24,18*,-1,23,-41
CCOC(=O)Cn1ncn(-c2ccc(OC(F)(F)F)cc2)c1=O,1,-5,0,0,-2,-6
COc1ccc(NC(=S)NCCc2c[nH]c3ccccc23)cc1,-1,6,26*,1,3,15
CCOC(=O)[C@]12CCCCC/C=C\1N(Cc1ccc(OC)cc1)C(=O)[C@H]2CC(=O)NCC12CC3CC(CC(C3)C1)C2,x,3,x,0,8,8
COc1ccc(C2CC(=O)Oc3c(C(C)C)ccc(C)c32)cc1 (stereo not given),x,2,13*,1,5,5
Cn1c(C(=O)O)cc2cc(F)ccc21,54*,-1,5,0,1,0
SMILES,AHR activator,ADAM17 inh,NR3A LBD binder,KLK7 zymogen act,rCAG RNA binder,ADAM10 inh
CC(C)[C@H](NC(=O)c1ccco1)C(=O)OCC(=O)c1ccc2c(c1)NC(=O)CO2,0,-1,11*,0,1,2
CCCC/C=C1/[C@H](c2ccccc2)N(C)C2=N[C@H](c3ccccc3)CC(=O)N21,x,-3,x,x,x,-4
O=C(COc1cccc(F)c1)Nc1nc(-c2cccnc2)cs1,54*,-3,-5,0,10,-16
CC(=O)Nc1ccc(C#Cc2ccc(NC(C)=O)cc2)cc1,-8,-6,29*,-2,0,-16
Cc1cc(NS(=O)(=O)c2ccc(Nc3nc(-c4sc(N)nc4C)cs3)cc2)no1,4,x,-2,x,x,x
Cc1[nH]c2ccccc2c1/C=N/NC(=O)CCC(=O)NCc1ccccc1,18,-8,-1,-1,3,-6
C/C(=N\NC(=O)c1nnn(-c2nonc2N)c1-c1cccs1)c1cccnc1,63*,0,-3,-1,2,-10
CCn1c(SCC(=O)Nc2ccccc2-c2ccccc2)nnc1-c1ccc(Cl)cc1,x,0,x,1,2,0
CC1CC(C)CN(C(=O)C2CCN(c3cncnc3)CC2)C1 (stereo not given),x,-5,x,1,0,-8
COc1ccc(CN2CCN(C(c3ccc(F)cc3)c3ccc(F)cc3)CC2)c(OC)c1OC,-1,2,13*,0,3,12
CC(C)Sc1nnc(-c2c[nH]c3ccccc23)n1C,7,-5,1,1,-1,-7
Brc1ccc(/C=C/C=N/Nc2nc3ccccc3s2)cc1,14,-3,40*,-1,7,0
O=C(Nc1cccc(C(F)(F)F)c1)c1ccco1,-1,2,-3,-1,2,6
COc1cc(NC(=O)c2cccs2)c(OC)cc1NC(=O)CCC(=O)Nc1ccc2ncccc2c1,x,-8,-2,68*,4,-22
CCOc1ccc(C(=O)Nc2ccc3[nH]ncc3c2)cc1,47,-8,7,2,3,-8
Cc1ccc(C2=N/C(=C/N3CCOCC3)C(=O)O2)cc1,57*,1,-1,0,-4,-10
Cc1ccc(C)c(OCCC(=O)Nc2cc(S(=O)(=O)N3CCCCC3)ccc2C)c1,-1,0,-4,0,2,-8
COC(=O)[C@]12C[C@H](CC(=O)N3CCN(C(=O)c4ccco4)CC3)C(=O)N(CCC3=CCCCC3)C1=C[C@H](C(C)(C)C)O[C@@H]2C,x,-1,x,0,2,-5
Cc1ccc(Nc2nc(Cl)nc(NC(C)(C)C)n2)cc1,10,5,-5,1,-5,11
CNC(=O)Cn1c(C)cc(=O)c2cccc(C)c21,7,-3,-1,0,31,-5
Cc1oc(-c2cc(F)ccc2F)nc1CN1CCN(c2cnccn2)CC1,54*,-7,-2,0,-7,-25
COc1ccc(C2CC(c3ccc4ccccc4c3)=NN2C(=O)CSc2ncccn2)cc1 (stereo not given),38,2,19*,0,6,-5
O=C(Nc1cccc(-c2cn3ccccc3n2)c1)c1cccc(Cl)c1,-11,-15,16*,-1,3,-36
Cc1ccc(-c2cc(C(=O)NN=Cc3sccc3C)[nH]n2)cc1C,x,-2,x,-1,13,-11
CC(C)(C)NC(=O)C1CCC(CNS(=O)(=O)c2cccc3nsnc23)CC1 (stereo not given),0,1,10*,0,-3,-3

# Source: PubChem BioAssay (several laboratories)
